Screening data from PubChem.
KB-3-1 cytotox = KB-3-1 parental cell cytotoxicity; KB-3-1 viability, CellTiter-Glo ATP luminescence, 72 h; Potency, µM (series often up to 46.1 µM), hits mostly cytotoxic; actives 1.4% (n = 400,000); AID 1347075; also: nearly all actives have a fitted effect of over 60% in size
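Luminescent ATP read-out (CellTiter-Glo) measures survival of drug-naive KB-3-1 cells after 72 h compound exposure at 37 °C. Titration series was screened from lowest to highest concentration, with DMSO vehicle plates as background controls.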
ELG1 DNA repair = ELG1-dependent DNA repair inhibition; actives 2.3% (n = 330,000); Potency, µM (doses to about 46.1 µM), actives largely listed as inhibitors; AID 504467; HEK293T ELG1-luciferase reporter, luminescence, 16 h; DNA damage induced by 5-fluorouridine; also: nearly all actives have a fitted effect of over 55% in size
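Cells (2,000 per well) received 5-fluorouridine plus test compound or DMSO and were incubated 16 hr at 37 °C, 5% CO2. Luciferase activity was read by luminescence 30 min after ONE-Glo addition; signal suppression marked inhibition of damage-induced ELG1 function.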
KB-V1 MDR tox = KB-V1 MDR subline cytotoxicity | KB-V1 MDR cells viability, CellTiter-Glo, 72 h | Potency, µM (series often up to 46.1 µM), most hits filed as cytotoxic | actives 3.4% (n = 400,000); also: nearly all actives have a fitted effect of over 60% in size
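Readout: CellTiter-Glo luminescence, 10 min after addition. Cells: KB-V1 MDR subline, 72 h at 37 degrees C with compound. Analysis: corrected, normalized data fitted to concentration-effect curves.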
MCF10A rerep = induces DNA re-replication in MCF 10a normal breast cells | MCF 10A DNA re-replication, Hoechst nuclear intensity, 48 h | Potency, µM (doses to about 46.1 µM), usual class: activators | actives 2.9% (n = 350,000) | AID 624296; also: nearly all actives have a fitted effect of over 50% in size
SW480 rereplic = induces DNA re-replication in SW480 colon adenocarcinoma cells. Potency, µM (doses to about 46.1 µM), actives largely listed as activators. actives 1.8% (n = 340,000). SW480 DNA re-replication, Hoechst DNA content imaging, 48 h. AID 624297; also: nearly all actives have a fitted effect of over 55% in size
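Treated cells incubate 48 hr (37 C, 5% CO2), are stained 40 min with Hoechst, and nuclear fluorescence is enumerated; a rise in nuclei with high DNA signal marks re-replication.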
ELG1 FLuc counter = luciferase inhibition in cell-free luciferin readout for ELG1 hits | shares compounds with ELG1 DNA repair | cell-free firefly luciferase luminescence counter-screen, ViewLux | Potency, µM (doses to about 46.1 µM), usual class: inhibitors | actives 3% (n = 350) | AID 624247
ELG1 Luc conf = confirmation of human ELG1-dependent DNA repair inhibitors; actives 68% (n = 670); shares compounds with ELG1 DNA repair; HEK293T ELG1-luciferase levels, luminescence; cells co-treated with 5-fluorouridine; Potency, µM (highest dose often 46.1 µM), usual class: inhibitors; AID 624248; also: nearly all actives have a fitted effect of over 55% in size
ELG1-Luc MMS = confirmation of human ELG1 repair inhibitors, MMS stimulated. shares compounds with ELG1 DNA repair. HEK293T luciferase-tagged ELG1 level, MMS stimulated. Potency, µM (top dose mostly 46.1 µM), most hits filed as inhibitors. actives 53% (n = 670); also: nearly all actives have a fitted effect of over 60% in size
ELG1 5FU viab = confirmation of ELG1 repair inhibitors: viability with 5FU. shares compounds with ELG1 DNA repair. cell viability with 5-FU, ELG1-dependent repair. Potency, µM (series often up to 46.1 µM), usual class: cytotoxic. 670 tested, under 10 active;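 also: ELG1-luc HEK293T cells cotreated with 5-fluorouridine at 10 µM final; viability measured 16 h after compound addition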
ELG1 MMS cell = confirmation of ELG1 repair inhibitors: viability with MMS | shares compounds with ELG1 DNA repair | Cell viability with MMS, ELG1-dependent DNA repair | Potency, µM (top dose mostly 46.1 µM), usual class: cytotoxic | actives 33% (n = 670);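 also: ELG1-luc HEK293T cells co-treated with 10 µM MMS; viability read 16 h after compound addition; nearly all actives have a fitted effect of over 60% in size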
Cell viab unstim = counter-screen for ELG1 repair inhibitors: unstimulated cell viability. cell viability counter-screen, unstimulated, luminescence. Potency, µM (titrated, usually from 45.9 µM), hits mostly cytotoxic. shares compounds with ELG1 DNA repair. actives 8% (n = 900);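 also: compound exposure lasted 16 hours before reading; nearly all actives have a fitted effect of over 55% in size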
FLuc biochem = inhibits purified firefly luciferase, counter-screen for ELG1 hits. shares compounds with ELG1 DNA repair. purified firefly luciferase, luminescence counter-screen. Potency, µM (highest dose often 57.5 µM), usual class: inhibitors. actives 10% (n = 350)
Hits are given with their value. Hits are enriched below; roughly 8.2% of the tested compounds scored in any of these assays. Calls follow the shape of the dose curve; as a rule, active = well fitted curve in the direction sought with a large enough effect; inconclusive = small, poorly fitted or top-dose-only effect, or another doubt; inactive = no such curve, though single readings can be large; an effect the other way counts as inactive or inconclusive.

What do the screens show for `CN(CC(=O)Nc1ccccc1Cl)CC(=O)Nc1sc2c(c1C(N)=O)CCC2`?
KB-3-1 cytotox: inactive; ELG1 DNA repair: 4.6µM; KB-V1 MDR tox: inactive; MCF10A rerep: 3.3µM; SW480 rereplic: inconclusive; ELG1 Luc conf: 16µM; ELG1-Luc MMS: inconclusive; ELG1 5FU viab: inactive; ELG1 MMS cell: inactive; Cell viab unstim: inconclusive

What do the screens show for `CCn1c(=O)n(CC)c2cc(S(=O)(=O)N3CCCCC3)c(C)cc21`?
KB-3-1 cytotox: inactive; ELG1 DNA repair: inconclusive; KB-V1 MDR tox: inconclusive; MCF10A rerep: inactive; SW480 rereplic: inactive; ELG1 FLuc counter: inactive; Cell viab unstim: inactive; FLuc biochem: inactive

Results for CCOc1ccc(-c2nc(-c3cccnc3)no2)cc1 ?
KB-3-1 cytotox: inactive; ELG1 DNA repair: inconclusive; KB-V1 MDR tox: inactive; MCF10A rerep: inactive; SW480 rereplic: inactive

How did Cc1cc(C)cc(OCC(=O)N/N=C/c2ccc([N+](=O)[O-])o2)c1 do in these assays?
KB-3-1 cytotox: inactive; ELG1 DNA repair: inconclusive; KB-V1 MDR tox: inconclusive; MCF10A rerep: inconclusive; SW480 rereplic: inconclusive

Results for Clc1ccccc1C1=Nn2c(nnc2-c2ccncc2)SC1 ?
KB-3-1 cytotox: inactive; ELG1 DNA repair: 4.6µM; KB-V1 MDR tox: inconclusive; MCF10A rerep: inactive; SW480 rereplic: inactive; ELG1 FLuc counter: inconclusive; ELG1 Luc conf: 3.2µM; ELG1-Luc MMS: 6.3µM; ELG1 5FU viab: inactive; ELG1 MMS cell: inactive; Cell viab unstim: inactive; FLuc biochem: inactive

How did O=c1c2ccccc2oc2c1ccc1ccccc12 do in these assays?
KB-3-1 cytotox: inactive; ELG1 DNA repair: inconclusive; KB-V1 MDR tox: inactive; MCF10A rerep: inactive; SW480 rereplic: inactive; Cell viab unstim: inactive

Results for Cc1ccc(S(=O)(=O)c2c(N)n(-c3ccccc3)c3nc4ccccc4nc23)cc1 ?
KB-3-1 cytotox: inactive; ELG1 DNA repair: inactive; KB-V1 MDR tox: inconclusive; MCF10A rerep: inconclusive; SW480 rereplic: inactive

Results for Cc1ccc([N+](=O)[O-])cc1Nc1nc(N2CCOCC2)nc(N2CCOCC2)n1 ?
KB-3-1 cytotox: inactive; ELG1 DNA repair: 16µM; KB-V1 MDR tox: inactive; MCF10A rerep: inactive; SW480 rereplic: inactive; ELG1 FLuc counter: inactive; ELG1 Luc conf: 8.9µM; ELG1-Luc MMS: inconclusive; ELG1 5FU viab: inconclusive; ELG1 MMS cell: inconclusive; Cell viab unstim: inconclusive; FLuc biochem: inactive

What do the screens show for `CCOCCCNC(=S)N(Cc1ccccc1)Cc1nc2ccccc2c(=O)[nH]1`?
KB-3-1 cytotox: inactive; ELG1 DNA repair: inconclusive; KB-V1 MDR tox: inactive; MCF10A rerep: inactive; SW480 rereplic: inactive
